# Source: PubChem BioAssay (National Center for Advancing Translational Sciences (NCATS))
# Compounds with a hit are over-represented: about 19% of the library has one in this group of screens.
# TDP1 cell CPT = growth inhibition of DT40 Tdp1-/-;hTDP1 cells with camptothecin (screen for TDP1 inhibitors); chicken DT40 Tdp1-/-;hTDP1 cells + 20 nM CPT, ATP luminescence, 48 h; Potency, µM (titrated, usually from 46.2 µM), actives largely listed as inhibitors; actives 12% (n = 420,000); AID 686979; also: nearly all actives have a fitted effect of over 55% in size
#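 Chicken DT40 Tdp1-/- cells complemented with human TDP1, 400 cells/well, exposed to compounds plus 20 nM camptothecin for at least 48 h at 37 C; viability read as ATP content by CellTiter-Glo luminescence.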
# IL-1B inflam inh = inflammasome signaling inhibition, IL-1 beta readout. activity change, % at 57.5 µM. THP-1 LPS/ATP IL-1B secretion, AlphaLISA, 16 h; hits give low values. actives 4.7% (n = 360,000); in the data active = activity change below about -50%; inconclusive = mostly about -30% to -49%
#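 THP-1 cells pretreated 1 hr with compounds (up to 57.5 uM final), then stimulated with LPS (250 ng/mL final) plus ATP (1.25 mM final); secreted IL-1B measured by AlphaLISA after 16 hr, decreased signal indicating inhibition.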
# HT1080-NT tox = kills 2HG-producing HT-1080-NT fibrosarcoma cells. HT-1080-NT fibrosarcoma viability, CellTiter-Glo ATP luminescence, 48 h. Potency, µM (top dose mostly 46.1 µM), actives largely listed as cytotoxic. actives 1.6% (n = 360,000);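 also: NT is the 2HG producing partner of a matched IDH1 knockdown line; nearly all actives have a fitted effect of over 55% in size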
#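 750 cells/well, RPMI + 5% FBS; 2 h settle, compound pin-transfer, 48 h at 37 degrees C. CellTiter-Glo 10 min RT, luminescence. Normalized to DMSO and media-only wells.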
# HT1080 IDH1KD tx = kills HT-1080 cells with IDH1 knockdown. HT-1080 IDH1 knockdown viability, ATP luminescence, 48 h. Potency, µM (doses to about 46.1 µM), usual class: cytotoxic. actives 2% (n = 360,000). AID 686971
#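 Assay cells: HT-1080 with IDH1 knockdown, 750 per well, RPMI/5% FBS. Exposure: 48 h at 37 °C following 2 h pre-incubation. Read: CellTiter-Glo luminescence; fitted concentration-response, curve class assigned.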
# TDP1 cell noCPT = qHTS for Inhibitors of human tyrosyl-DNA phosphodiesterase 1 (TDP1): qHTS in cells in absence of CPT; DT40 Tdp1-/- hTDP1 cells, no CPT, ATP luminescence, 48 h; Potency, µM (doses to about 46.2 µM), actives largely listed as inhibitors; actives 15% (n = 420,000); AID 686978, 2013; also: nearly all actives have a fitted effect of over 55% in size
#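 Stably hTDP1-transfected Tdp1-null chicken DT40 cells were treated with library compounds minus camptothecin and grown for at least 48 hr at 37 °C, after which cellular ATP was quantified by luminescence.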
# Hits are given with their value; n = inactive; u = inconclusive; x = not tested or not shown. Unless noted, calls follow the shape of the dose curve; as a rule, active = well fitted curve in the direction sought with a large enough effect; inconclusive = small, poorly fitted or top-dose-only effect, or another doubt; inactive = no such curve, though single readings can be large; an effect the other way counts as inactive or inconclusive.
SMILES,TDP1 cell CPT,IL-1B inflam inh,HT1080-NT tox,HT1080 IDH1KD tx,TDP1 cell noCPT
Cc1ccc(-c2noc(CNCCCN(C)C)n2)cc1,n,n,n,n,n
CCCCNC(=O)CCn1nc(-c2ccc(C)cc2)c2ccccc2c1=O,u,n,n,n,n
C[C@H]1CN([C@@H](C)CO)C(=O)c2cc(/C=C/c3ccccc3)cnc2O[C@H]1CN(C)C(=O)c1cccc(F)c1,u,n,n,n,23.1µM
Cc1cc(C)n(C(=O)c2ccc(Cn3nc(C)c(Br)c3C)o2)n1,n,n,n,n,n
CCC(CC)C(=O)Nc1cc(OC)c(OC)cc1C(=O)O,16µM,n,n,n,18µM
CCOC(=O)Nc1sc2nc(C)cc(C)c2c1-n1cccc1,23µM,n,n,n,9.2µM
CN(C)S(=O)(=O)c1cccc(NC(=O)COC(=O)c2c[nH]c(=O)[nH]c2=O)c1,n,n,n,n,n
CCOC(=O)C1CCCN(C(=O)c2ccc3nc(-c4ccccc4)c(-c4ccccc4)nc3c2)C1 (stereo unspecified),u,n,n,n,21µM
CCN1C(=O)/C(=C/c2cn(-c3ccccc3)nc2-c2cccnc2)SC1=S,n,n,n,n,n
O=C(C(=O)N1CCN(c2ccncc2)CC1)c1cccc(Br)c1,14.6µM,n,n,n,14.6µM
CN1CCN(Cc2cccc(Oc3ccc(Cl)cc3)c2)CC1,29µM,u,u,n,u
C=CCn1c(-c2cccs2)nc2ccccc21,n,n,n,n,21µM
COC(=O)c1ccc2nc(C)cc(Nc3ccc(N(C)C)cc3)c2c1,n,n,n,n,u
O=C(NC(=S)N1CCc2ccccc21)c1ccccc1,21µM,n,n,n,18µM
COCCN(C(=O)COC(=O)CCC(=O)c1ccc(C)cc1)c1c(N)n(Cc2ccccc2)c(=O)[nH]c1=O,n,n,n,n,n
COc1cccc(NC(=O)Cn2c(SCC(=O)N3CCOCC3)nc3ccccc32)c1,n,n,n,n,n
O=C(O)c1ccccc1-c1ccccc1C(=O)Nc1ccc2c(c1)oc(=O)c1ccccc12,u,u,u,n,13µM
CCOCCCNc1nc2cc(OC)c(OC)cc2c2nc(-c3ccccc3)nn12,10µM,x,x,x,6.5µM
COc1ccccc1OCC(=O)N1CCN(C(=O)c2ccco2)CC1,n,n,n,n,n
COc1ccc(NC(=O)c2cccc3c(-c4cnn(C)c4)coc23)cc1,u,u,n,n,23.1µM
O=C(CCCN1C(=O)/C(=C/c2ccccc2Cl)SC1=S)NNC(=O)c1ccccc1,18.4µM,-102.4,n,n,16.4µM
COc1cccc(S(=O)(=O)Nc2ccc3c(c2)C(=O)N(C)C[C@H](OC)[C@H](C)CN(Cc2ccccc2F)[C@@H](C)CO3)c1,9.2µM,u,u,u,8.2µM
Cc1ccc(-c2nnc(-c3ccc(NC(=O)c4ccco4)cc3)o2)cc1,23.1µM,n,n,n,20.6µM
C=CCC(CC=C)(CNC(=O)C(=O)Nc1ccc(Br)cc1)c1ccc(OC)c(OC)c1,n,x,x,x,u
O=C(Nc1ccc(OC(F)F)c(Cl)c1)c1cccc(OC(F)F)c1,u,-54.5,u,u,u
SMILES,TDP1 cell CPT,IL-1B inflam inh,HT1080-NT tox,HT1080 IDH1KD tx,TDP1 cell noCPT
CC(C)C(=O)Nc1ncc(Cc2ccccc2Cl)s1,n,n,n,n,n
CC1=NOC(=O)/C1=C\c1ccc(-c2cc(Cl)ccc2Cl)o1,u,-55.5,n,n,u
COC(=O)CN(c1ccc(F)cc1)S(=O)(=O)c1ccccc1,n,n,n,n,n
O=P(c1ccccc1)(c1ccccc1)C(O)c1ccncc1 (stereo unspecified),n,n,n,n,n
O=C(NCc1ccccc1Cl)[C@@H]1CCCN1S(=O)(=O)c1ccc(Cl)cc1,u,-51,n,n,16µM
CCc1noc(C)c1C(=O)Nc1ccc(F)c(F)c1F,n,n,n,n,n
CCc1nc(N2CCOCC2)c(C#N)c2c1CCCC2,n,n,n,n,n
O=C(OCC(=O)N1CCCCC1)c1cc(S(=O)(=O)N2CCOCC2)c(Cl)cc1Cl,n,-59.4,n,n,n
CCc1c(N)nc(N)nc1Nc1ccccc1Cl,18.4µM,n,u,n,20.6µM
Cc1ccc(-c2ccc(/C=C3\C(=O)ON=C3c3ccccc3)o2)c([N+](=O)[O-])c1,8.2µM,-107,u,n,16µM
